We go through seven compounds from PubChem BioAssay (Tox21).

The nature of experiment [1]: Nuclear factor erythroid 2-related factor 2/antioxidant responsive element (Nrf2/ARE) small molecule agonists: qHTS cell viability counter screen in human keratinocytes (AID 1919968; active = well fitted curve in the direction sought with a large enough effect in the repeat runs; an effect the other way counts as inactive or inconclusive; also: nearly all actives have a fitted effect of over 55% in size). In short, it runs like this:
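Stably transfected HaCaT (KeratinoSens), 1,500/well. Test agents in DMSO were applied for 23 h, 37 C/5% CO2. CellTiter-Fluor was incubated 1 h before the fluorescence read.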

A short description of experiment [2]: Nuclear factor erythroid 2-related factor 2/antioxidant responsive element (Nrf2/ARE) small molecule agonists: luciferase reporter gene qHTS assay in human keratinocytes (AID 1919969; also: nearly all actives have a fitted effect of over 35% in size). (In a reporter assay the amount or activity of a reporter protein is the signal.)
Experiment [3] concerns the target Gonadotropin-releasing hormone receptor (Homo sapiens) (UniProt P30968). Put plainly: Human gonadotropin-releasing hormone receptor (GnRHR) small molecule agonists, calcium flux assay in GnRHR-HEK293 cells (AID 1920063). Also: nearly all actives have a fitted effect of over 35% in size. The procedure, abridged:
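Stable human GnRHR HEK293 line. 18 h plating, then calcium dye for 1 h at 37 C. Agonist-mode compound addition from DMSO stocks; fluorescence monitored 3 min.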

For experiment [4], the target named is KiSS-1 receptor (Homo sapiens) (UniProt Q969F8). Put plainly: Human kisspeptin (KISS1R) small molecule agonists, calcium flux assay in KISS1R-HEK293 cells (AID 1920064; active = well fitted curve in the direction sought with a large enough effect in the repeat runs; an effect the other way counts as inactive or inconclusive). The procedure, abridged:
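After overnight (18 h) culture at 37 C/5% CO2, human KISS1R-HEK293 cells received calcium dye for 1 h, then test compound; emission at 540 nm (excitation 480 nm) was tracked for 3 min.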

The nature of experiment [5]: G protein-coupled receptor (GPCR) small molecule agonists, calcium flux assay: HEK293 wild type cell line counter screen (AID 1920065). In short, it runs like this:
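Following 18 h incubation at 37 C/5% CO2, plates got calcium dye for 1 h; compounds, ATP or DMSO were then pinned in and fluorescence followed kinetically (480/540 nm).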
(In general: Calcium flux is commonly read through the fluorescence of an indicator in the cells.)

Experiment [6] can be described thus: p53 small molecule agonists, cell-based qHTS assay with human liver microsomes (AID 1963577).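 Also: p53 response element beta-lactamase reporter cells with liver microsomes plus NADPH.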 The procedure, abridged:
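With metabolic activation: human liver microsomes (0.5 mg/mL final) plus NADPH (0.5 mg/mL final) added alongside compounds to p53RE-bla cells; 16 h 37 C exposure; beta-lactamase read by LiveBLAzer fluorescence.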
(In general: qHTS replaces the single test concentration by a dilution series.)

Experiment [7] is described as follows: p53 small molecule agonists, cell-based qHTS assay with rat liver microsomes (AID 1963578). Also: potency is read from the fitted curve at half-maximal effect. In short, it runs like this: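 Metabolic activation by rat liver microsomes and NADPH, each 0.5 mg/mL final, added right after compounds to p53RE-bla reporter cells (4,000/well, plated 5 h earlier). 16 h at 37 C, then LiveBLAzer substrate for 2 h at room temperature in the dark; fluorescence read-out.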

A short description of experiment [8]: p53 small molecule agonists, cell-based qHTS assay with human liver microsomes: qHTS cell viability counter screen (AID 1963579). Also: nearly all actives have a fitted effect of over 45% in size. In short, it runs like this: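 Metabolic activation used human liver microsomes and NADPH, both 0.5 mg/mL final, over 16 hours at 37 C on p53RE-bla cells (4,000/well). Cytotoxicity measured by CellTiter-Glo luminescence, 30 min at room temperature.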

A short description of experiment [9]: p53 small molecule agonists, cell-based qHTS assay: qHTS cell viability counter screen (AID 1963581). Also: nearly all actives have a fitted effect of over 45% in size. The procedure, abridged: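 qHTS counter screen: 16 h compound exposure at 37 C of p53RE-bla HCT-116 cells (4,000 per well, seeded 5 h prior), cell viability by ATP luminescence.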
Experiment [10] is described as follows: p53 small molecule agonists, cell-based qHTS assay (AID 1963582; active = well fitted activation curve with a large enough effect in the signal ratio in the repeat runs, not every such curve was filed as active; the % refers to the signal ratio). In short, it runs like this: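 Measured: fluorescence from cleaved LiveBLAzer substrate. System: p53RE-bla cells, 16 h compound treatment at 37 C, 2 h substrate step at room temperature.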
A short description of experiment [11]: cAMP Responsive Elements (CRE) small molecule antagonists, cell-based qHTS assay (AID 1963591; active = well fitted inhibition curve with a large enough effect in the signal ratio in the repeat runs, not every such curve was filed as active; the % refers to the signal ratio). In short, it runs like this:
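Reporter line CRE-bla HEK 293T in dialyzed-FBS DMEM; cells preincubated 18 h, treated 3 h with compound plus NKH477 (0.25 uM final); LiveBLAzer FRET, 2 h RT.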

Experiment [12] addresses Beta-2 adrenergic receptor (Homo sapiens) (UniProt P07550). As to the kind of experiment: Adrenergic beta2 receptor (ADRB2) small molecule antagonists, cell-based qHTS assay (AID 1963592). Also: series mostly up to about 92 µM; nearly all actives have a fitted effect of over 50% in size. The procedure, abridged: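 Assay format: CHO-ADRB2 cells, 18-20hr seeding at 37C/5% CO2, then compound plus 1nM isoproterenol agonist mix for 0.5hr RT. Homogeneous time-resolved fluorescence cAMP detection after 1hr, expressed as 665/615 nm ratio.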

In experiment [13] the target is D(2) dopamine receptor (Homo sapiens) (UniProt P14416). Put plainly: Dopamine D2 receptor (DRD2) small molecule agonists, cell-based qHTS assay (AID 1963594). Also: nearly all actives have a fitted effect of over 35% in size. The procedure, abridged:
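cAMP accumulation in DRD2-HEK293 cells measured by HTRF after 1 h detection; compounds added 10 min before NKH477 (200nM […]) forskolin-analogue stimulation, 30 min at room temperature, with Ro20-1724 present at 0.1 mM final.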

Experiment [14] shares this target. Put plainly: Dopamine D2 receptor (DRD2) small molecule antagonists, cell-based qHTS assay (AID 1963595; active = well fitted inhibition curve with a large enough effect in the signal ratio in the repeat runs, with a control signal flat; the % refers to the signal ratio). In short, it runs like this:
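Readout: HTRF cAMP, cAMP-d2 competing with cellular cAMP for anti-cAMP cryptate, read after 1 h. Cells: DRD2-HEK293. Conditions: 0.1 mM Ro20-1724, 12 nM quinpirole, 200 nM NKH477, 30 min RT.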

The target of experiment [15] is 5-hydroxytryptamine receptor 2A (Homo sapiens) (UniProt P28223). Put plainly: 5-hydroxytryptamine receptor 2A (HTR2A) small molecule agonists, cell-based qHTS assay (AID 1963587). Also: nearly all actives have a fitted effect of over 30% in size. In short, it runs like this: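 Kinetic calcium-flux fluorescence (2 min, 1 sec intervals) after compound addition in agonist mode. HTR2A-CHO cells were cultured 18 h, then dye-loaded 1 h at 37 C.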

Experiment [16] has as its target Muscarinic acetylcholine receptor M1 (Homo sapiens) (UniProt P11229). Put plainly: Cholinergic receptor muscarinic 1 (CHRM1) small molecule antagonists, cell-based qHTS assay (AID 1963588). Also: nearly all actives have a fitted effect of over 40% in size. In short, it runs like this:
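Compounds were tested at 15 concentrations in three independent runs. Dye-loaded CHRM1-CHO cells were exposed 5 min at room temperature before stimulation by acetylcholine added at 50nM. Intracellular calcium was read kinetically on FDSS for 3 min.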

Experiment [17] has the same target. As to the kind of experiment: Cholinergic receptor muscarinic 1 (CHRM1) small molecule agonists, cell-based qHTS assay (AID 1963589). Also: nearly all actives have a fitted effect of over 35% in size. The procedure, abridged:
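Kinetic fluorescence (1 s intervals) of calcium-sensitive dye in human M1 CHO cells after compound addition; cells pre-incubated 18 h at 37 C/5% CO2 and dye-loaded 1 h.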

Experiment [18] in a line: cAMP Responsive Elements (CRE) small molecule agonists, cell-based qHTS assay (AID 1963590). In short, it runs like this:
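Test agents in DMSO were incubated 3 h at 37 C/5% CO2 with CRE-bla HEK 293T cells seeded 18 h earlier; LiveBLAzer B/G FRET substrate was added and read after 2 h at room temperature.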

Experiment [19] deals with 5-hydroxytryptamine receptor 2A (Homo sapiens) (UniProt P28223). Put plainly: 5-hydroxytryptamine receptor 2A (HTR2A) small molecule antagonists, cell-based qHTS assay (AID 1963586). Also: nearly all actives have a fitted effect of over 45% in size. The procedure, abridged:
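CHO cells stably expressing human HTR2A were plated for 18 h at 37 C, then loaded with calcium dye for 1 h. Compounds were preincubated 5 min at room temperature before DOI (4 nM solution) was added. Kinetic fluorescence was read for 3 min.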

Experiment [20] can be described thus: p53 small molecule agonists, cell-based qHTS assay with rat liver microsomes: qHTS cell viability counter screen (AID 1963580). Also: nearly all actives have a fitted effect of over 45% in size. In short, it runs like this: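 Cytotoxicity counter screen: intracellular ATP read by CellTiter-Glo luminescence in the p53 reporter wells. HCT-116 p53RE-bla cells were treated for 16 h at 37 C alongside rat liver microsomes and NADPH, each 0.5 mg/mL final.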

Structures are written as SMILES. Values without a mark were called inactive. Results filed as inconclusive are left out. Calls of active or inactive are those of the source. Unless noted, calls follow the shape of the full dose curve.

Sequence of Gonadotropin-releasing hormone receptor (Homo sapiens) (P30968 whole entry, looked up): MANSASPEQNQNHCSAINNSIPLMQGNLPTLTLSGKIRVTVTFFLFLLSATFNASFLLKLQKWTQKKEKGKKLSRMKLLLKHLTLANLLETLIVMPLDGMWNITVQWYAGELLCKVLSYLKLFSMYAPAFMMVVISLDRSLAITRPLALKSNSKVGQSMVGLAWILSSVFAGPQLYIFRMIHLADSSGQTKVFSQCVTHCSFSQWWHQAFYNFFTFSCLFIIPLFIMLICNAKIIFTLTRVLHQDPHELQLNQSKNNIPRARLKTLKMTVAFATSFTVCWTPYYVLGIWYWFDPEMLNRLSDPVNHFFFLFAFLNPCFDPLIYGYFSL
Sequence of 5-hydroxytryptamine receptor 2A (Homo sapiens) (P28223 whole entry, looked up): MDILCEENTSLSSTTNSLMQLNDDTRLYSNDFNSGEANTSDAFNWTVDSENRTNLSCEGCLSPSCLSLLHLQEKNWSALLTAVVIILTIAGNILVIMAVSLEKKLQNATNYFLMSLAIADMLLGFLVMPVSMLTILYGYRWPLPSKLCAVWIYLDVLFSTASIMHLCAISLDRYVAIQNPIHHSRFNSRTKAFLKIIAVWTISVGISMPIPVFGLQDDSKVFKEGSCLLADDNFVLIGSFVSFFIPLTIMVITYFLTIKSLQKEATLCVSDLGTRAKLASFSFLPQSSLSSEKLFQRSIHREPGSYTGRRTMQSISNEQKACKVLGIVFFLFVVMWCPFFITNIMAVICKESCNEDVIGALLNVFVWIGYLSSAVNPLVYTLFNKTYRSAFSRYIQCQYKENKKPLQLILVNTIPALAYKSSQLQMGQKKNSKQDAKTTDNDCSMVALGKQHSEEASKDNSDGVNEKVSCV
Sequence of D(2) dopamine receptor (Homo sapiens) (P14416 whole entry, looked up): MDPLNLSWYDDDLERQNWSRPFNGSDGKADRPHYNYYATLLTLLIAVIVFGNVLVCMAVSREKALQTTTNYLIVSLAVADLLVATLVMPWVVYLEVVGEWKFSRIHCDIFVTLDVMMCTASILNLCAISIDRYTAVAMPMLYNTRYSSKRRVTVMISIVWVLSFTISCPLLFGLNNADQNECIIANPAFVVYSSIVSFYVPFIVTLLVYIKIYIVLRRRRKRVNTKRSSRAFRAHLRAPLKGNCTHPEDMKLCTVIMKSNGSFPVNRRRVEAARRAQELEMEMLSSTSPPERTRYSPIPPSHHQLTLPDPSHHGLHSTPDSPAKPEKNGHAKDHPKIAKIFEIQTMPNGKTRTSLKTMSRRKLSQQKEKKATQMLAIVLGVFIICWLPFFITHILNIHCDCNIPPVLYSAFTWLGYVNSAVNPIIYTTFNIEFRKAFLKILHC
Sequence of KiSS-1 receptor (Homo sapiens) (Q969F8 whole entry, looked up): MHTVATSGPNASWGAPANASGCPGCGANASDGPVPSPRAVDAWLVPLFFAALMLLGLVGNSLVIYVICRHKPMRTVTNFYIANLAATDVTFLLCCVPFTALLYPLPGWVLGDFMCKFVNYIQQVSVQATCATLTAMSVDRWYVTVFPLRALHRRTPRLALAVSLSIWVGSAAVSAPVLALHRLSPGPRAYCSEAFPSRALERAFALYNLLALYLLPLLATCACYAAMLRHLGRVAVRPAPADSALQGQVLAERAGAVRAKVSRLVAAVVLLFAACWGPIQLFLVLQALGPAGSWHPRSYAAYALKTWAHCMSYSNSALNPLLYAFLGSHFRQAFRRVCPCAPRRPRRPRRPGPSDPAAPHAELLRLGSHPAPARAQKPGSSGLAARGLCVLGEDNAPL
Sequence of Muscarinic acetylcholine receptor M1 (Homo sapiens) (P11229 whole entry, looked up): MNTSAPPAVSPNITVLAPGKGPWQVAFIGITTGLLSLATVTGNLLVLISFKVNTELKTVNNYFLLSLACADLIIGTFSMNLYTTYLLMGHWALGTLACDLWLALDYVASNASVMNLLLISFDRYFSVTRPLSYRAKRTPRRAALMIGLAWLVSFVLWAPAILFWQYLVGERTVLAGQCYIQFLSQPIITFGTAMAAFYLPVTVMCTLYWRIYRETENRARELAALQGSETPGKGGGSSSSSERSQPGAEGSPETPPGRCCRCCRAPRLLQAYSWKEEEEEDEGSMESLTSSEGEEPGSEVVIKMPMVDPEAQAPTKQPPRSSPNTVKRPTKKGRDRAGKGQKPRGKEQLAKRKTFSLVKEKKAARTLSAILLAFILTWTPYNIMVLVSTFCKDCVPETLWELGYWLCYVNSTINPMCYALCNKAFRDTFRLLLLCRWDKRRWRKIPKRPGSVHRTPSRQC
Sequence of Beta-2 adrenergic receptor (Homo sapiens) (P07550 whole entry, looked up): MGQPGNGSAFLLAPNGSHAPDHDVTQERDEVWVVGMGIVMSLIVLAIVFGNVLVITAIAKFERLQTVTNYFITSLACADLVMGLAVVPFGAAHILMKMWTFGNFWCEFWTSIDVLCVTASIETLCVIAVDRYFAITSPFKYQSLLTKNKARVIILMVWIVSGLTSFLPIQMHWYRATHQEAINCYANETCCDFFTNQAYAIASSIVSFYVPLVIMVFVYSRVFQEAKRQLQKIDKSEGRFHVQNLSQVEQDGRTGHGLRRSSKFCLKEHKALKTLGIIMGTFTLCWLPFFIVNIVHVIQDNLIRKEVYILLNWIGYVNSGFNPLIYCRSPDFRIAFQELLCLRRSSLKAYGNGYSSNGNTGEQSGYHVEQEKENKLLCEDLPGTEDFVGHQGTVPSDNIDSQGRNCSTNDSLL

Regarding `CNS(=O)(=O)Cc1ccc2[nH]cc(CCN(C)C)c2c1`, the Potency entry in experiment [1], in experiment [2], in experiment [3], in [6], in experiment [7] and in experiment [8] was “inactive” each time. For the same compound, the Potency entry in experiment [9], in [10], in experiment [11], in [12], in experiment [13] and in experiment [14] was “inactive” each time. Moreover, the result in experiment [4] and in experiment [5] was inactive.
Take `C=C(C)CCCC`: the Potency entry in experiment [1], in [2], in [3], in [6], in experiment [7] and in [8] was “inactive” each time. Besides, the Potency entry in experiment [9], in experiment [10], in experiment [15], in experiment [16], in [17] and in experiment [18] was “inactive” in each case. Further, the Potency result in [11], in experiment [12], in [13] and in experiment [14] was “inactive” each time. Also, the outcome in experiment [4] and in experiment [5] was inactive.
In the case of `CCOC(=O)c1c(N)sc2c1CCN(Cc1ccccc1)C2`, the Potency result in experiment [1], in experiment [2], in experiment [3], in experiment [6], in experiment [8] and in experiment [9] was “inactive” each time. Also, the Potency entry in [10], in experiment [15], in experiment [16], in [17], in [18] and in [12] was “inactive” in each case. Also, the Potency entry in [13] and in experiment [14] was “inactive” each time. The result in [4] and in [5] was inactive. Also, in experiment [7], the Potency is 15.8 µM (active).
Turning to `CC1=NN(c2ccc(C(=O)O)cc2)C(=O)C1`, the Potency entry in [1], in [2], in experiment [3], in experiment [6], in experiment [7] and in experiment [8] was “inactive” in each case. Also, the Potency result in [9], in experiment [19], in experiment [15], in experiment [16], in experiment [17] and in experiment [18] was “inactive” each time. Further, the Potency entry in experiment [11], in experiment [12], in experiment [13] and in experiment [14] was “inactive” in each case. For the same compound, the result in experiment [4] and in [5] was inactive.
Consider `CCCCCCCCCCCCCCCC(=O)OC[C@H](O)[C@H]1OC(=O)C(O)=C1O`, for which the Potency result in experiment [1], in experiment [2], in [3], in [6], in [7] and in experiment [8] was “inactive” each time. For the same compound, the Potency result in [9], in experiment [19], in experiment [15], in [16], in [17] and in experiment [18] was “inactive” each time. For the same compound, the Potency entry in experiment [11], in experiment [12], in experiment [13] and in [14] was “inactive” each time. Moreover, the result in experiment [4] and in experiment [5] was inactive.
As to `O=C1OCc2ccccc21`, the Potency entry in experiment [1], in [2], in [3], in experiment [6], in experiment [7] and in experiment [8] was “inactive” throughout. Further, the Potency result in experiment [9], in experiment [16], in [17], in experiment [18], in experiment [11] and in [12] was “inactive” in each case. Moreover, in experiment [13], the Potency result was “inactive”. Also, the result in experiment [4] and in experiment [5] was inactive.
For `CC(C)(C)OC(=O)c1ccccc1C(=O)O`, the Potency result in experiment [1], in [2], in [3], in [6], in experiment [7] and in [20] was “inactive” throughout. Moreover, the Potency result in experiment [9], in [10], in experiment [19], in experiment [15], in experiment [16] and in experiment [17] was “inactive” throughout. In addition, the Potency result in [18], in experiment [11], in [12], in experiment [13] and in [14] was “inactive” in each case. Moreover, the result in [4] and in experiment [5] was inactive.
